mHTT-CaM PPI inh: disrupts binding of mutant huntingtin to calmodulin; P42858; AlphaScreen His-mHTT/GST-CaM binding, luminescence; inhibition, % at 15 µM; actives 3.6% (n = 190,000); AID 1671202
Pf apPOL block: Pf-apPOL DNA polymerase inhibition; inhibition, % at 10 µM; actives 0.25% (n = 210,000); AID 1794808; Recombinant Pf-apPOL, molecular beacon fluorescence, 1.5 h
Each line names hits and unclear results; the compound was inactive in the other large screens; ! = not confirmed by another sample. Shown are actives, neighbours in structure and some others; about 3.6% of the full set was active somewhere. No stated cut-off is given here; in the data, active means inhibition above about 50%; inactive means the rest.

COc1ccc(C(=O)Nc2nc(CC(=O)Nc3ccc4c(c3)OCCO4)cs2)cc1	none
COc1ccc(Nc2ncc3c(n2)CCN(Cc2ccc(N(C)C)cc2)C3)c(OC)c1	none
COc1ccc(OC)c(NC(=O)C2CN(S(=O)(=O)C3CC3)CC23CCCCC3)c1 (centres undefined)	none
CC(C)C[C@@H](COCc1ccc(C(F)(F)F)cc1)N1CCN(C(=O)c2ccc(C(F)(F)F)cc2)CCC1=O	mHTT-CaM PPI inh 93
Cn1c(C(=O)NCCN2CCCC2)cc2c1CCN(Cc1cccc(F)c1)C2	mHTT-CaM PPI inh 79
O=C(CN1CCN(c2ccc(F)c(F)c2)C1=O)NCc1ccco1	none
CC1=C([N+](=O)[O-])C(c2cccc([N+](=O)[O-])c2)N(C)C(=O)N1C (centres undefined)	none
CCCN1C(=O)CN(C2CCCCC2)C(=O)C1c1ccc(OC(C)C)c(OC)c1 (centres undefined)	none
CN(C)c1ccc(-c2ccc3oc(C4CCCN4C(=O)C4CC4)nc3c2)cc1 (centres undefined)	mHTT-CaM PPI inh 89
O=C(c1cccc([N+](=O)[O-])c1)N1CCOCC1	none
Cc1c(C#N)c(N)n(CCC2=CCCCC2)c1C	none (no result: Pf apPOL block)
COc1cccc(-c2csc(Nc3cc(C)ccn3)n2)c1	none
O=C(NCCOc1cc(N2CCCC2)ncn1)Nc1ccc(Cl)c(Cl)c1	none
CCC(=O)N1CCc2cc(S(=O)(=O)CCC(=O)Nc3ccccc3F)ccc21	none
COc1cccc(C=C2Oc3c(ccc(O)c3CN3CCN(CCO)CC3)C2=O)c1	none
CC1CCN(C(=O)C2c3ccccc3CCN2CC(=O)Nc2ccc(F)cc2Cl)CC1 (centres undefined)	mHTT-CaM PPI inh 88.0
Cc1ccc(C(=O)N2CCC(CCNS(=O)(=O)c3ccccc3Cl)CC2)cc1	none
O=S(=O)(c1ccc2nncn2c1)N(Cc1ccccc1Cl)c1ccccc1	none
COc1cccc(Nc2ncc3c(n2)CCN(Cc2ccc(N(C)C)cc2)C3)c1	mHTT-CaM PPI inh 73
CC(=O)N(C1=C(N2CCCCC2)C(=O)c2ccccc2C1=O)c1cccc(F)c1	none
COc1ccc(-c2cc3nc4c(c(=O)n3[nH]2)CN(C(=O)c2n[nH]c3ccccc23)CC4)cc1	none
O=C(Nc1ccccc1)N1CCn2cccc2C1Cc1ccccc1 (centres undefined)	none
C[C@@H](c1ccccc1)N1C[C@H](COCc2ccccc2)Oc2cc(N3CC[C@@H](N(C)C)C3)ccc2S1(=O)=O	mHTT-CaM PPI inh 100
Cc1cccc(N2CCN(Cc3ccc(-c4ccccc4[N+](=O)[O-])o3)CC2)c1C	mHTT-CaM PPI inh 59
Cc1cccc(NC(c2ccc(F)cc2)c2ccc3cccnc3c2O)n1 (centres undefined)	mHTT-CaM PPI inh 100
O=S(=O)(NCC#CCN1CCc2ccccc2C1)c1cccs1	none
O=[N+]([O-])c1cccc(CSc2ccc3nnc(-c4ccccn4)n3n2)c1	mHTT-CaM PPI inh 98
CN(CCCNC(=O)C1CCN(c2ccncc2)CC1)c1ccccc1	none
C(=Nc1c2ccccc2nc2ccccc12)c1cccc2c1OCOC2	none (no result: Pf apPOL block)
Clc1ccc(-c2cc3n(c2)CCn2cccc2-3)cc1Cl	mHTT-CaM PPI inh 100
COCCCN1COc2ccc3c(=O)c(Oc4ccc(C(=O)OC)cc4)c(C)oc3c2C1	none
CCN(Cc1ccncc1)C(=O)c1ccc(-c2ccc(F)cc2)s1	none
O=C(NCCCN1CCCC1)c1cc2cn(C3CCCC3)cc2s1	none
O=C1C=CC(=NS(=O)(=O)c2ccc(Br)cc2)C=C1	none
O=c1[nH]c2ccc(Br)cc2c(-c2ccccc2)c1[N+](=O)[O-]	none
Cc1ccccc1CN1CCCN(c2ncccc2-c2nc(C(C)C)no2)CC1	none
COCCn1cc(C(=O)Nc2ccccn2)c2c3ccccc3n(C)c2c1=O	none
CCCNC(=O)c1nc(C)n(C2CCN(C)CC2)c1C	none
Cc1oc2ccn(Cc3ccc(F)cc3)c(=O)c2c1C(=O)N1CCCCC1	mHTT-CaM PPI inh 59
Cc1sc(NC(=O)c2nc3ccccc3s2)c(C#N)c1C	none
Cc1nc2c(oc3nc(-c4ccoc4)c4c(c32)CC(C)(C)OC4)c(-c2ccccc2)c1C(=O)O	mHTT-CaM PPI inh 74!
O=C(Nc1ccccc1[N+](=O)[O-])c1ccc(Br)c(S(=O)(=O)Nc2ccccc2)c1	none
Cc1nnc(NC(=O)CN2CC(c3nc(Cc4ccccc4)no3)C2)s1	none
C=C1CCN([C@H](C(=O)NCc2ccc(Cl)c(Cl)c2)C(C)C)S(=O)(=O)c2ccccc21	mHTT-CaM PPI inh 74
Oc1ccc(-c2[nH]ncc2Oc2ccc(-c3ccccc3)cc2)c(O)c1	mHTT-CaM PPI inh 51
CC(C)Oc1ccc(C(O)=C2C(=O)C(=O)N(CCCN3CCOCC3)C2c2cccs2)cc1 (centres undefined)	none
CC12CCC3c4ccc(O)cc4CCC3C1CC(=Cc1ccccc1)C2O (centres undefined)	mHTT-CaM PPI inh 97.2
Cc1cc(O)c2c(c1)OC(=Cc1ccccc1)C2=O	mHTT-CaM PPI inh 53.0
CC1=C(C(=O)Nc2cccc(F)c2)C(c2ccc3c(c2)OCO3)C2=C(CC(C)(C)CC2=O)N1 (centres undefined)	none
CCc1ccccc1NC(=O)N1CCc2cn(CCOC)c3cccc(c23)C1	none
Cc1nc2c(NC3CCN(C(=O)c4cccc(F)c4)CC3)cccn2n1	none
OC(CNCCc1ccccc1)CN1c2ccccc2Sc2ccccc21 (centres undefined)	mHTT-CaM PPI inh 100
COC[C@H]1CCCN1c1ccc2c(c1)O[C@H](COCc1ccccc1)CN([C@@H](C)c1ccccc1)S2(=O)=O	none
O=[N+]([O-])c1ccccc1CN1CCN(C/C=C/c2ccccc2)CC1	none
Cc1ccc(Nc2nc(-c3ccccc3)cs2)cc1Cl	mHTT-CaM PPI inh 54
Oc1c(CN2CCN(Cc3ccc4cccnc4c3O)CC2)ccc2cccnc12	mHTT-CaM PPI inh 100
CC(C)C(=O)N(C)CC(=O)N1N=C(c2ccc(F)cc2)CC1c1ccccc1 (centres undefined)	none
c1ccc(C2=NCCn3cccc32)cc1	none
CCOc1ccc(/C=C2/N=C(c3c(-c4ccccc4)noc3C)OC2=O)cc1	none
O=c1cc(-c2ccccc2[N+](=O)[O-])oc2ccccc12	none
CC1=C(C(=O)Nc2cccc(C(F)(F)F)c2)C2(CCCCC2)OC1=O	none
Cc1nc2c(C(=O)NC3CC3)cnn2c(C)c1Cc1cccc(Cl)c1	mHTT-CaM PPI inh 97.0
COc1cc(O)c(C(CC(=O)N2CCCC2)c2ccc(N(C)C)cc2)c(OC)c1 (centres undefined)	none
COc1ccc(C=CC(=O)N2CCc3cc(OC)c(OC)cc3C2COc2ccc3c(C)cc(=O)oc3c2)cc1OC (centres undefined)	mHTT-CaM PPI inh 69.2
Cc1ccccc1C1CC(c2ccc(Br)cc2)Nc2nc(N)nn21 (centres undefined)	mHTT-CaM PPI inh 71
CCOc1cc(S(=O)(=O)NCc2ccco2)ccc1Br	none
COc1ccc(CN(CC(O)COCc2ccccc2)S(=O)(=O)c2ccccc2Br)cc1 (centres undefined)	mHTT-CaM PPI inh 86
COc1ccc(/C=C2/SC(=Nc3ccccc3Cl)NC2=O)c(OC)c1	none
Cc1ccc(CN2C(=O)N(c3ccc(F)cc3)c3ncccc3S2(=O)=O)cc1	none
Cc1ccc(Cl)cc1NC(=O)N1CCC(c2nc3ccncc3n2C(C)C)C1 (centres undefined)	none
COc1cccc(NC(=O)N2CCc3cn(C)c4cccc(c34)C2)c1	none
O=C(Cc1csc(NC(=O)c2cnccn2)n1)Nc1nc2ccccc2s1	mHTT-CaM PPI inh 80.5
Cc1ccc(-c2ncccc2O)cc1	none
COc1ccc(C2CC(c3ccc(C(C)C)cc3)Nc3nnnn32)c(OC)c1 (centres undefined)	none
CCCn1cc(C2=CCN(C(=O)Nc3ccc(C)c(F)c3)CC2)c2cccnc21	none
O=C(CCc1ccccc1)N1CCC(Nc2cccnc2)C1 (centres undefined)	none
COc1ccc(-c2csc(/C(C#N)=C/c3ccc(O)c(O)c3)n2)cc1OC	mHTT-CaM PPI inh 81
